Among the data in PubChem BioAssay are composite z-score and z-score values, retold here.

For experiment [1], the system named is PRMT1 (protein arginine N-methyltransferase 1). Description: PRMT1 binders on small-molecule microarrays, primary screen, biochemical, small-molecule microarray, 635 nm fluorescence (AID 1088).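 Note: binding of Prmt1 protein to compounds spotted on small-molecule microarray slides.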 Conditions: small-molecule microarray binding, higher = more signal.
The nature of experiment [2]: yeast growth modulation, basal conditions, primary screen, YJM789 clinical isolate, OD600, 24 h (AID 1089).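 Note: growth of clinical yeast isolate S. cerevisiae YJM 789 seeded 1000 cells per well; test concentration not given here.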 Particulars: S. cerevisiae YJM789 growth, higher = more signal, called active from +8 up or from −8 down.
Experiment [3] is described as follows: fission yeast growth modulation, primary screen, strain 972, OD600, 24 h, no modulator (AID 1090).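 Note: basal condition with compound alone and no growth modifier present; test concentration not given here.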 Conditions: S. pombe 972 growth, higher = more signal, called active from +8 up or from −8 down.
Experiment [4] in a line: S. cerevisiae growth modulation with rapamycin, primary screen, strain BY4716, OD600, 96 h (AID 1091). Note: test concentration not given here. Conditions: higher = more signal, called active from +8 up or from −8 down.
Experiment [5] deals with Torsin-1A-interacting protein 2 (Homo sapiens) (UniProt Q8NFQ8). Description: LULL1 binders on small-molecule microarray, primary screen, cell lysate, human LULL1 lysate, 635/667 nm fluorescence (AID 1092).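 Note: probe is lysate of COS7 cells overexpressing human LULL1; score merges per-feature 667 nm fluorescence with signal-to-noise.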 Conditions: hLULL1 lysate binding, 635 nm fluorescence, higher = more signal.
The nature of experiment [6]: E. coli growth modulation, two-sided OD650, primary screen, E. coli filamentation project, strain DRC41, 24 h (AID 1093).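 Note: MC1000 strain lacking acrAB efflux and sulA so SOS filamentation is blocked; test concentration not given here.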 Conditions: OD650, 24 h, higher = more signal, called active from +8 up or from −8 down.
A short description of experiment [7]: small-molecule microarray binders of probe aLefty2, primary screen, biochemical, biotinylated probe, 635/667 nm fluorescence (AID 1094).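 Note: score merges spot fluorescence near 667 nm with spot signal-to-noise ratio.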 Conditions: higher = more signal.
For experiment [8], the system named is Noggin (protein binding on small-molecule microarray). Nature of the experiment: Noggin binders on small-molecule microarray, primary screen, biochemical, 635/667 nm fluorescence (AID 1095).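 Note: score merges 667 nm feature fluorescence with signal to noise over triplicate slides.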 Particulars: 635 nm fluorescence, higher = more signal.
Experiment [9] deals with Neurogenic locus notch homolog protein 3 (Homo sapiens) (UniProt Q9UM47). Description: NOTCH3 binders on small-molecule microarray, primary screen, biochemical, 635/667 nm fluorescence (AID 1096). Particulars: NOTCH3 binding, 635 nm fluorescence, higher = more signal.
The nature of experiment [10]: small-molecule microarray binders of probe aEGFR, primary screen, biochemical, biotinylated probe, 635/667 nm fluorescence (AID 1097).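 Note: probe is a biotinylated anti-EGFR antibody binding compounds printed on slides; score combines fluorescence near 667 nm and signal to noise of each spot.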 Particulars: higher = more signal.
The test system of experiment [11] is Plasmodium falciparum Sir2 (PF13_0152, Sir2A). Nature of the experiment: pfSir2 binders on small-molecule microarrays, primary screen, biochemical, small-molecule microarray, 635 nm fluorescence (AID 1098).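 Note: score merges spot fluorescence intensity with its signal-to-noise ratio.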 Conditions: small-molecule microarray binding, fluorescence 635 nm; higher = more signal.
Experiment [12] in a line: small-molecule microarray binders of probe aDKK1, primary screen, biochemical, biotinylated probe, 635/667 nm fluorescence (AID 1099).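 Note: score merges 667nm spot fluorescence with signal to noise across triplicate slides; reference of the scale not given here.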 Particulars: higher = more signal.
Experiment [13] is described as follows: small-molecule microarray binders of probe aCHRDL2, primary screen, biochemical, biotinylated probe, 635/667 nm fluorescence (AID 1100). Particulars: higher = more signal.
Experiment [14] is described as follows: splicing luciferase reporter signal modulators, primary screen, spliceosome inhibition project, cell-based, HEK293, splice +/- reporter (AID 1101).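 Note: HEK293 cells carrying a splicing-competent luciferase reporter gene; test concentration not given here.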 Conditions: luminescence, 24 h, higher = more signal, called active from +8 up or from −8 down.
For experiment [15], the target named is Fibroblast growth factor 10 (Homo sapiens) (UniProt O15520). Description: FGF10 binders on small-molecule microarrays, primary screen, biochemical, small-molecule microarray, 635 nm fluorescence (AID 1102). Conditions: FGF10 binding, fluorescence 635 nm, higher = more signal.
The subject of experiment [16] is glycogen synthase kinase-3 (GSK3A per assay name; protocol says GSK3B). Nature of the experiment: GSK3 binders on small-molecule microarrays, primary screen, biochemical, small-molecule microarray, 635 nm fluorescence, GSK3A (AID 1103). Note: the record names both GSK3A and GSK3B. Conditions: small-molecule microarray binding, fluorescence 635 nm; higher = more signal.
For experiment [17], the target named is Epidermal growth factor receptor (Homo sapiens) (UniProt P00533). Nature of the experiment: EGFR binders on small-molecule microarrays, primary screen, biochemical, small-molecule microarray, 635 nm fluorescence (AID 1104).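 Note: score merges 667 nm emission intensity with spot signal to noise over triplicate slides.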 Particulars: EGFR binding, higher = more signal.
The target in experiment [18] is Follistatin-related protein 3 (Homo sapiens) (UniProt O95633). Nature of the experiment: FSTL3 binders on small-molecule microarrays, primary screen, biochemical, small-molecule microarray, 635 nm fluorescence (AID 1105).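 Note: score merges emission near 667 nm and signal to noise per printed spot across three slides.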 Particulars: FSTL3 binding, higher = more signal.
The target in experiment [19] is Dickkopf-related protein 1 (Homo sapiens) (UniProt O94907). Nature of the experiment: DKK1 binders on small-molecule microarrays, primary screen, biochemical, small-molecule microarray, 635 nm fluorescence scan (AID 1106).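 Note: score merges emission near 667 nm with signal to noise over three replicate slides.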 Conditions: DKK1 binding, higher = more signal.
The test system of experiment [20] is Inhibin beta A chain (activin A). Nature of the experiment: INHBA (activin A) binders on microarrays, primary screen, biochemical, small-molecule microarray, 635 nm fluorescence scan (AID 1107).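 Note: mouse activin A protein probed at 4.33 µg/mL on printed slides; score merges bound-protein fluorescence near 667 nm with spot signal-to-noise.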 Conditions: small-molecule microarray binding, higher = more signal.

Activity calls are given as the source filed them.

Chain of Follistatin-related protein 3 (Homo sapiens) (O95633 whole entry, looked up): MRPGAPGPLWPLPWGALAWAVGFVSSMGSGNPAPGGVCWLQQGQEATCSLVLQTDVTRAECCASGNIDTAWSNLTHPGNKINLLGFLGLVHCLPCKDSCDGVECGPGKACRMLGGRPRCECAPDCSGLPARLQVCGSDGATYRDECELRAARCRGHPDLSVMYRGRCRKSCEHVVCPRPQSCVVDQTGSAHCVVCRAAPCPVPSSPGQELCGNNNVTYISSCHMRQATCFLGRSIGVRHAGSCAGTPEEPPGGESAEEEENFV
Chain of Dickkopf-related protein 1 (Homo sapiens) (O94907 whole entry, looked up): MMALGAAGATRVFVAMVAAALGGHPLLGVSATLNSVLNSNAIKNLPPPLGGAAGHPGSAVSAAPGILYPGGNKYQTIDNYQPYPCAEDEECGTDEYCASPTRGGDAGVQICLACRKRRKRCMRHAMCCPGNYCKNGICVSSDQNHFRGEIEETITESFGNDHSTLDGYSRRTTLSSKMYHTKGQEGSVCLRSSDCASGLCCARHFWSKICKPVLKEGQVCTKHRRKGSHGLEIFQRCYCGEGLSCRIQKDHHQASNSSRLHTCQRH
Chain of Fibroblast growth factor 10 (Homo sapiens) (O15520 whole entry, looked up): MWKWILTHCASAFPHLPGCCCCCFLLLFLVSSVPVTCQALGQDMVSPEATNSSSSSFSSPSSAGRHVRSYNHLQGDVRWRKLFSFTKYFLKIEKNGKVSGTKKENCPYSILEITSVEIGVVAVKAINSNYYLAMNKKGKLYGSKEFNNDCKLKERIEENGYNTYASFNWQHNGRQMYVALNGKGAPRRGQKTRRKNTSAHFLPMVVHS
Chain of Epidermal growth factor receptor (Homo sapiens) (P00533 whole entry, looked up): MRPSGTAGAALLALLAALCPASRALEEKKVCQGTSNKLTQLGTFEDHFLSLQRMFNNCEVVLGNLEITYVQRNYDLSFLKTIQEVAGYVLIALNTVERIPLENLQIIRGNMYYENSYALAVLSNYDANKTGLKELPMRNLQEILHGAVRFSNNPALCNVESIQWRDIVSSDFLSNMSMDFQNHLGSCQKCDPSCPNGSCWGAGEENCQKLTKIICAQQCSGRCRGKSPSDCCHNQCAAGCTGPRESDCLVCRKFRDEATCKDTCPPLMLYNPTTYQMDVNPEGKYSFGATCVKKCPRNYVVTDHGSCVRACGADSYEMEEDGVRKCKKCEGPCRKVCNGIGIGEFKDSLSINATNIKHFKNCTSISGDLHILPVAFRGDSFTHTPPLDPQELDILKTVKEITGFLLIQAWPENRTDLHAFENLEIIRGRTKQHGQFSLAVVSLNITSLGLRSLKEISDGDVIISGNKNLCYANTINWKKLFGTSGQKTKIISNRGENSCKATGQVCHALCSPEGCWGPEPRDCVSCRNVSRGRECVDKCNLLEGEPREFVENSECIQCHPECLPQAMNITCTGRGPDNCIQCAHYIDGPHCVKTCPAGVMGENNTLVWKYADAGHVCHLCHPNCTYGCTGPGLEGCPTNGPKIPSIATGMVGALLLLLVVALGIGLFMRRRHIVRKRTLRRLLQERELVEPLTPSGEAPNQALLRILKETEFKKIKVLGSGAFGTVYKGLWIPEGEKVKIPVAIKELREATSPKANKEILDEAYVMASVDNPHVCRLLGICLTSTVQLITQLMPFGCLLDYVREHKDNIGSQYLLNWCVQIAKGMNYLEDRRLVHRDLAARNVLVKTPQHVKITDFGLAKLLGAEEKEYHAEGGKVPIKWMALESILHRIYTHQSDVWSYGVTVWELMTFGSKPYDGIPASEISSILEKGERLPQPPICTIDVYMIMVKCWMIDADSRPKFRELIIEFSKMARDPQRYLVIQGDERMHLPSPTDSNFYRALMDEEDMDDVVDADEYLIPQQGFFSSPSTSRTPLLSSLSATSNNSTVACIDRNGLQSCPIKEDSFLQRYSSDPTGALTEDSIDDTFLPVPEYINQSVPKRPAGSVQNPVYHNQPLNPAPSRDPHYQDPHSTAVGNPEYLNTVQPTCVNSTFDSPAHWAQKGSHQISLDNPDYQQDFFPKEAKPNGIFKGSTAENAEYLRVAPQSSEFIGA
Chain of Neurogenic locus notch homolog protein 3 (Homo sapiens) (Q9UM47 whole entry, looked up): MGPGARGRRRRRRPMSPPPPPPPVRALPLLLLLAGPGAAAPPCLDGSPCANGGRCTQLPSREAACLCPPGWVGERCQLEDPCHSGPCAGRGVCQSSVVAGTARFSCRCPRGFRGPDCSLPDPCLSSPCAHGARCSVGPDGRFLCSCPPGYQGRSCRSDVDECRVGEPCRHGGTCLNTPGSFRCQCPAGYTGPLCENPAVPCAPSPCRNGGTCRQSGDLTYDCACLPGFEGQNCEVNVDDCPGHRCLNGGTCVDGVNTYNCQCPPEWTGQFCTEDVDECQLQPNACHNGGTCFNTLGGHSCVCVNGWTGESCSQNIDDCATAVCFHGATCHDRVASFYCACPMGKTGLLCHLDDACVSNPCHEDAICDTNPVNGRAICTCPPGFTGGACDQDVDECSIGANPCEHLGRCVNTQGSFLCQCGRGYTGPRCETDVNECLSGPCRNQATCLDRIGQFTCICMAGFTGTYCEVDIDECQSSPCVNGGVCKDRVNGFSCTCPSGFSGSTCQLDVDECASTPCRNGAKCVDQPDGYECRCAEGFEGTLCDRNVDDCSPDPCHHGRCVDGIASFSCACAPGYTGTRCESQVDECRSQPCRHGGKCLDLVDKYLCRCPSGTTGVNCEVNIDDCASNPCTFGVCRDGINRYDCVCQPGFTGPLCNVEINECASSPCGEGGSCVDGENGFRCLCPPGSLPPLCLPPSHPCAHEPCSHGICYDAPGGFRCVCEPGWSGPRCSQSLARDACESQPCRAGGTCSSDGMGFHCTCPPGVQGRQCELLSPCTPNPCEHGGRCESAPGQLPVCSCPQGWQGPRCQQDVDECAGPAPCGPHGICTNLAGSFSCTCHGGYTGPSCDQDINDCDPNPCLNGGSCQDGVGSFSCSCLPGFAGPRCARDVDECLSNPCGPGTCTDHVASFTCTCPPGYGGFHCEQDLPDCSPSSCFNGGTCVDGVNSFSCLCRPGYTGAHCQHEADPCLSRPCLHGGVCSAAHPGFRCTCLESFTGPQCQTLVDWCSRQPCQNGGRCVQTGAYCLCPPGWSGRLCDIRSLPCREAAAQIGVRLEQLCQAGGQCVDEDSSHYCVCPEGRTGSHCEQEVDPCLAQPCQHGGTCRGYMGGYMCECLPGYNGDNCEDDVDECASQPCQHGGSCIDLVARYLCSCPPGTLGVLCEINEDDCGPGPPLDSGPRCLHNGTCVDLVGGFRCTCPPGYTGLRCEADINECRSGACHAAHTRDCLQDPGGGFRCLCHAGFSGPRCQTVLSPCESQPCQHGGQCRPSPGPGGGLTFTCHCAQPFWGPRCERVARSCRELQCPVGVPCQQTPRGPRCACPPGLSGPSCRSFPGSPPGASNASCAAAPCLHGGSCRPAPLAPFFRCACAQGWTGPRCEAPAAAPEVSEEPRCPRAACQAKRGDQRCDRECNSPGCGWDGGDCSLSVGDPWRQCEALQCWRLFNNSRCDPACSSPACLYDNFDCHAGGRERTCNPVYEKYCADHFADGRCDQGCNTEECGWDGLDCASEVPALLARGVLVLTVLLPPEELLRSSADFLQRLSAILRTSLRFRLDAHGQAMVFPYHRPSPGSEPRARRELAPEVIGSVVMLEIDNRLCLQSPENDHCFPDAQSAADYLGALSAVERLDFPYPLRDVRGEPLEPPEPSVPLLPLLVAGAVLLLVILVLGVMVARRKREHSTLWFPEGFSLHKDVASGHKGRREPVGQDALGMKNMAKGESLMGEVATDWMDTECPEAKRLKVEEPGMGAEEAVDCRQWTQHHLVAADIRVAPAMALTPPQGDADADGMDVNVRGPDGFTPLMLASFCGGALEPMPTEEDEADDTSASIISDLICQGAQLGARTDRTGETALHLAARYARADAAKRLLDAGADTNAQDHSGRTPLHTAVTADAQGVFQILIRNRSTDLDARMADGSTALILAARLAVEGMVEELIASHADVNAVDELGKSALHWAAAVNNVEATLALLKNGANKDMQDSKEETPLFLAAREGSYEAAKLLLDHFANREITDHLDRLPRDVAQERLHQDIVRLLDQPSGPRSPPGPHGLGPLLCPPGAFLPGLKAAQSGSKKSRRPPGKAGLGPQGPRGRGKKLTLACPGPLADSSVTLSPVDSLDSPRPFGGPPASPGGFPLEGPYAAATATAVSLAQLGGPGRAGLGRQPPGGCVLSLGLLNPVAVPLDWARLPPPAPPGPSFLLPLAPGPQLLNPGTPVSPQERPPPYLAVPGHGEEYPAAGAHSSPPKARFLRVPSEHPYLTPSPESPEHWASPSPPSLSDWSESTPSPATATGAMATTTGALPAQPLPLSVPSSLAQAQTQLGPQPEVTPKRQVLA
Chain of Torsin-1A-interacting protein 2 (Homo sapiens) (Q8NFQ8 whole entry, looked up): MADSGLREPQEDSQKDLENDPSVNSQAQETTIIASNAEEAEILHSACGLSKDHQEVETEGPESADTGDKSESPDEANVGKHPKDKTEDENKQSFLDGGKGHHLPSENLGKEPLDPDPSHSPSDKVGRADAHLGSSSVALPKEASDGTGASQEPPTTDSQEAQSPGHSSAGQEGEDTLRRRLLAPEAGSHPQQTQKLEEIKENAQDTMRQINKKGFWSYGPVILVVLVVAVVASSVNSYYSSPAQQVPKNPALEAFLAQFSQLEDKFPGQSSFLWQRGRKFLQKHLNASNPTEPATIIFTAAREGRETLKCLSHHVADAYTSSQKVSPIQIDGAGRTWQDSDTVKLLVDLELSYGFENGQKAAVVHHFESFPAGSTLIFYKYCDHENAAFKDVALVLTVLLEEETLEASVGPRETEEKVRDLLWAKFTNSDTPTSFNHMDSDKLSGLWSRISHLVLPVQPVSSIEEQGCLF

`COc1cc(CO)cc(I)c1O[C@H]1C=C(C(=O)NCCO)C[C@@H](N(CCc2cccc(F)c2)C(=O)CCC2CCCC2)[C@@H]1O`: the composite z-score was 1.55 in [1]; 1.7 in experiment [5]; -0.0632 in [7]; 1.91 in [8]; 0.922 in [9]; -0.0302 in experiment [10]. Moreover, the composite z-score is 1.1 in experiment [11]; 0.0556 in [12]; 0.252 in experiment [13]; 1.54 in experiment [15]; 1.01 in [16]; -0.261 in experiment [17]. Besides, the composite z-score in [18] worked out at 0.716; in experiment [19], 0.897; in [20], 0.733. For the same molecule, the z-score in [2] is 0.645 (inactive); in [3], -6.99 (inactive); in experiment [4] it was -1.02 (inactive); in experiment [6] it was 0.0555 (inactive); in experiment [14], -1.37 (inactive).
For `O=C1C2C=CC(C(O)C3CC=CCC3)N(n3cnnc3)C2C(=O)N1Cc1ccccc1` (stereo not given), the composite z-score in [1] was 1.07; in [5] it was 1.09; in [7], -0.223; in [8], -1.05; in experiment [9], -0.686; in [10], -0.314. In addition, the composite z-score in experiment [11] is 0.213; in [12], -0.3; in [13] it was 0.348; in experiment [15], -0.644; in experiment [16] it was -0.406; in [17], -1.64. Moreover, the composite z-score was -1 in experiment [18], -0.746 in experiment [19] and 0.672 in experiment [20]. Also, the z-score in [2] was -0.504 (inactive); in experiment [3] it was 0.196 (inactive); in experiment [4], 0.0633 (inactive); in experiment [6], -1.09 (inactive); in experiment [14], 0.276 (inactive).
Turning to `CN1C(=O)C2C=CC(C(O)C(c3ccccc3)c3ccccc3)N(Nc3ccccc3)C2C1=O` (stereo not given), the composite z-score in [1] was 1.55; in experiment [5], 3.46; in experiment [7] it was 0.0336; in experiment [8] it was -0.152; in experiment [9], 1.05; in experiment [10], 0.0209. The composite z-score stood at 0.929 in [11]; 0.724 in [12]; 0.883 in experiment [13]; 1.11 in experiment [15]; 1.32 in experiment [16]; 0.247 in [17]. Further, the composite z-score in experiment [18] is 1.07; in experiment [19], -0.138; in [20], 0.596. Also, the z-score in [2] was -0.272 (inactive); in experiment [3], -0.346 (inactive); in [4], -0.125 (inactive); in [6] it was -1.7 (inactive); in experiment [14], 0.559 (inactive).
With `[N-]=[N+]=NCc1ccccc1[C@H]1OC(c2ccc(OCCCO)cc2)=N[C@@]1(Cc1ccccc1)C(=O)O`, the composite z-score in [1] stood at 1.55; in experiment [5], 2.81; in experiment [7], 0.0869; in experiment [8], 0.462; in [9] it was 0.502; in [10] it was 0.346. The composite z-score in [11] came to 0.208; in experiment [12], 0.213; in experiment [13], 0.884; in experiment [15] it was 0.621; in experiment [16], 0.51; in experiment [17], 0.0378. Moreover, the figures for the composite z-score in experiment [18], in experiment [19] and in experiment [20] were 0.47, -0.213 and 1.25, respectively. For the same molecule, the z-score in experiment [2] was -0.36 (inactive); in experiment [3] it was -2.06 (inactive); in experiment [4], -0.759 (inactive); in [6] it was -0.395 (inactive); in experiment [14], -1.01 (inactive).
Consider `COCC1=C([C@H](O)CCc2ccccc2)[C@H](CO)[C@@H]2C(=O)N(Cc3ccccc3)C(=O)[C@@H]2C1`, for which the composite z-score in experiment [1] was -0.197; in [5], -0.0602; in [7], -0.235; in [8] it was 0.49; in [9], 0.248; in experiment [10], -0.0794. The composite z-score was -0.0333 in experiment [11]; -0.253 in experiment [12]; -0.25 in [13]; 0.438 in [15]; 0.0321 in experiment [16]; 0.313 in experiment [17]. Moreover, the composite z-score in experiment [18] came to 0.265; in experiment [19], 0.391; in experiment [20], 0.554. In addition, the z-score in experiment [2] was 0.226 (inactive); in experiment [3] it was -0.819 (inactive); in [4], -0.177 (inactive); in experiment [6], 1.38 (inactive); in experiment [14] it was 0.212 (inactive).
In the case of `CC(C)[C@H]1COC(=O)N1C(=O)[C@H]1[C@@H](c2ccccc2)N(c2ccccc2)O[C@@H]1C`, the composite z-score in experiment [1] is 0.842; in experiment [5], 1.29; in experiment [7], -0.0023; in [8], 0.403; in [9], 0.757; in experiment [10] it was -0.12. For the same molecule, the composite z-score in experiment [11] was 0.22; in experiment [12] it was -0.139; in experiment [13], -0.273; in experiment [15], 0.521; in experiment [16], 0.474; in experiment [17], 0.218. Also, the composite z-score in [18] was determined as 1.04; in experiment [19] it was 0.517; in experiment [20], 0.264. Also, the z-score is -0.384 (inactive) in experiment [2]; -2.87 (inactive) in experiment [3]; 0.0611 (inactive) in experiment [4]; 0.874 (inactive) in experiment [6]; 0.145 (inactive) in experiment [14].
